{
  "source": "PubChem BioAssay (NCI)",
  "note": "This is part of a sample that, as a whole, favours compounds with a hit. Of some 83,000 tested, about 20% had one in any assay.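 Testing used 96-well plates and a 48-hour single-concentration exposure. Example: -40 means 40% of the starting cells died.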 Calls of active or inactive are those of the source. Rule for the calls: active = growth percent below 10; inactive = the rest.",
  "data": [
    {"system": "CCRF-CEM leukemia", "assay": "NCI-60 one-dose screen, 48 h (100 = growth as untreated, 0 = no growth, -100 = all killed)", "conditions": "10 µM unless noted", "values": [
      {"smiles": "O=C(Nc1nc(-c2ccccc2Cl)cs1)c1cc(-c2ccc(Br)cc2)nc2ccccc12", "growth": "44.9% (inactive)"},
      {"smiles": "Cn1cc(-c2ccc3c(c2)ncn3-c2ccc(CC(=O)Nc3cc(C(C)(C)C)on3)cc2)cn1", "growth": "57.7% (inactive)"},
      {"smiles": "CCOC(=O)CC[C@H](NC(=O)c1ccc(NC)c2ccccc12)C(=O)OCC", "growth": "91.2% (inactive)"},
      {"smiles": "CCO/C=N/S(=O)(=O)c1cc2c(cc1Cl)NC=NS2(=O)=O", "growth": "95.7% (inactive)"},
      {"smiles": "C#Cc1ccccc1NC(=O)c1sc2nc3c(cc2c1N)CCCCC3", "growth": "93.8% (inactive)"},
      {"smiles": "COc1ccc(NC(=O)Nc2ccc(Nc3nc(C)cc(Nc4ccc(C)cc4)n3)cc2)cc1", "growth": "-7.9% (active)"},
      {"smiles": "C[C@]12CC[C@@H]3c4ccc(O)cc4CC[C@H]3[C@@H]1C[C@H](O)C2", "growth": "52.7% (inactive)"},
      {"smiles": "O=CN1N=C(c2ccc(Cl)cc2)CC1c1cccc(Nc2ccnc3cc(C(F)(F)F)ccc23)c1", "note": "(configuration not stated)", "growth": "51.7% (inactive)"},
      {"smiles": "O=[N+]([O-])c1ccc(N=Nc2c(O)c(N=Nc3cc([N+](=O)[O-])cc([N+](=O)[O-])c3O)cc(N=Nc3cc(S(=O)(=O)O)cc4cc(S(=O)(=O)O)cc(O)c34)c2O)cc1", "growth": "97.2% (inactive)"},
      {"smiles": "CCOCc1nc2ccccc2c(=O)[nH]1", "growth": "97.1% (inactive)"},
      {"smiles": "Nc1n[nH]c2cccc(C#Cc3cccc(NC(=O)c4cc(N5CCOCC5)cc(C(F)(F)F)c4)c3)c12", "growth": "44.2% (inactive)"},
      {"smiles": "COc1ccc2[nH]c(=O)c(/C=C/C(=O)c3ccccc3OC)cc2c1", "growth": "7.53% (active)"},
      {"smiles": "N#Cc1c(-c2ccc(F)cc2)nc(N/N=C/c2cccc(O)c2)nc1N1CCOCC1", "growth": "56.4% (inactive)"},
      {"smiles": "COc1ccc2[nH]c3nc4cnccc4cc3c2c1", "growth": "98.1% (inactive)"},
      {"smiles": "COc1cc2c(cc1OC)C(Sc1ccc(Cl)cc1)c1c(nc(N)c(C#N)c1N)O2", "note": "(configuration not stated)", "growth": "-7.67% (active)"},
      {"smiles": "C=C1C(=O)O[C@H]2[C@H]1CCC(/C=N/c1ncc(Br)cc1N)=C\\CC[C@@]1(C)O[C@@H]21", "growth": "0.102% (active)"},
      {"smiles": "CCCCC1=c2c([nH]c3ccc(OC)cc23)=NC2C=CC=NC12", "note": "(configuration not stated)", "growth": "91.5% (inactive)"},
      {"smiles": "COc1ccc(-c2nc(C#N)c(NCC(c3ccc(Cl)cc3)N3CCCCC3)o2)cc1", "note": "(configuration not stated)", "growth": "86.9% (inactive)"},
      {"smiles": "CCC[S@@](=O)c1ccc2nc(NC(=O)OC)[nH]c2c1", "growth": "86.4% (inactive)"},
      {"smiles": "CCSc1nc(Cl)c(C#N)c(-c2ccc(F)cc2)n1", "growth": "50.4% (inactive)"},
      {"smiles": "Cc1cccc(C)c1NC(=O)CN(CC(C)C)CC(O)COc1ccccc1", "note": "(configuration not stated)", "growth": "96.9% (inactive)"},
      {"smiles": "CCOC(=O)c1ccc(Nc2ncnc3ccc(NC(=O)c4ccccc4)cc23)cc1", "growth": "91.2% (inactive)"}
    ]}
  ]
}
